Structures are written as SMILES. This is part of a sample that, as a whole, favours compounds with a hit. Of some 83,000 tested, about 20% had one in any assay.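 Assay: single dose, 48 h. Readout: percent growth (0 = no net growth; negative = cell death). Active: <10.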 Values without a mark were called inactive. Active and inactive are the calls of the source.

The subject of one assay is T-47D breast. The assay can be described thus: NCI-60 one-dose screen, 48 h (100 = growth as untreated, 0 = no growth, -100 = all killed). The settings on record: 10 µM unless noted.
Turning to `C[C@H]1[C@H]2[C@H]3CC[C@@H]4[C@@]5(C)C/C(=C/c6ccco6)C(=O)C(C)(C)[C@@H]5CC[C@@]4(C)[C@]3(C)CC[C@]23CO[C@]1(C)[C@@H](C(=O)/C=C\c1ccco1)C3`, the growth was 80.3%.

`O=C(CCCCCCN1CC(=O)N2[C@@H](c3ccccc3Cl)c3[nH]c4ccccc4c3C[C@H]2C1=O)NO`: the growth is 28.3%.

As to `O=C(Nc1cccc(C(F)(F)F)c1)Nc1cccc(C(F)(F)F)c1`, the growth is -4.96% (active).

For `CC1=C([Se]CC(OC(=O)CC[Se]c2ccccc2)C(=O)NCCCCCC(=O)OCc2ccccc2)C(=O)c2ccccc2C1=O` (stereo unspecified), the growth was 56%.

In the case of `CCCCNC(=O)Oc1ccc2c(=O)c3sc4c(=O)c5ccccc5c(=O)c4c3c(=O)c2c1`, the growth is -38.5% (active).

With `C=C1C(=O)O[C@H]2[C@H]1CC/C(COC(=O)C(=O)c1c[nH]c3ccc(OC)cc13)=C\CC[C@@]1(C)O[C@@H]21`, the growth was -54.5% (active).

Take `O=c1[nH]nc(-c2ccccc2)c2c(-c3ccccc3)onc12`: the growth is 20.1%.

Regarding `COc1cc(-c2nn(-c3ccccc3)cc2-c2ccnc(NCCNS(=O)(=O)c3ccc(Cl)cc3)n2)ccc1Cl`, the growth is 4.68% (active).

Consider `CCCCn1c(=O)c2c(nc(NCCc3ccc(O)c(O)c3)n2CCC)n(CCCC)c1=O`, for which the growth is 49.3%.

`S=C(c1ccc2c(c1)OCO2)N1CCN(c2ccccc2Cl)CC1`: the growth is 94%.

On to `CC1=NOC(=O)/C1=C\c1ccc(O)cc1`, for which the growth was 104%.

As to `O=[N+]([O-])c1ccc(N2c3ccncc3Sc3ccncc32)cc1`, the growth was 97.4%.

With `C=CCNc1nc(NN2C(=O)c3cccc4cccc(c34)C2=O)nc(-n2cnc3ccccc32)n1`, the growth is 54.8%.

As to `Nc1ccc2c(c1)c(N)nn2C(=O)Nc1ccc(Cc2ccccc2)cc1`, the growth is 60.4%.

`COC(=O)c1ccc(CSc2nnc(-c3c(C)nc4ccc(C)cn34)o2)cc1`: the growth is 89.4%.

For the compound `Cc1cc(O)c(C2=NN(c3ccc(S(N)(=O)=O)cc3)C(c3ccccc3Cl)C2)cc1Cl` (stereo unspecified), the growth was 18.3%.

Consider `Cc1ccc(Cc2cnc(NC(=O)c3ccc4noc(-c5ccccc5)c4c3)s2)cc1`, for which the growth was 78.7%.

On to `Cn1cc(-c2csc(-c3cccc(F)c3)n2)c2cccnc21`, for which the growth was -47.9% [100 µM] (active).

`COc1c(CCC[P+](c2ccccc2)(c2ccccc2)c2ccccc2)cc2c(c1OC)OCO2`: the growth was 2.54% (active).

For the compound `Cc1ccc(Nc2nc(N)nc(CSCC(=O)NN)n2)cc1`, the growth was 102%.

For `O=C(N/N=C/c1ccncc1)c1ccc(C(F)(F)F)nc1Nc1cccc(C(F)(F)F)c1`, the growth was 25.6%.

For the compound `COc1cc2c(cc1-c1c(C)noc1C)ncc1nc(C3CCC(F)(F)CC3)n(C3CCC(OC(F)F)CC3)c12` (stereo unspecified), the growth was 22.5%.

For `O=c1[nH][n+](-c2ccc(Cl)cc2)no1`, the growth was 26.9%.

In the case of `O=C(CCc1nnc(CN(c2ccccc2)c2ccccc2)o1)c1nc2ccccc2[nH]1`, the growth was 74.4%.

Turning to `Cc1cccc(Cc2cnc(NC(=O)c3ccc4nnsc4c3)s2)c1`, the growth was 57.8%.

As for `Cc1ccc(C(=O)COc2cccc(/C=C3\Oc4ccccc4C3=O)c2)cc1`, the growth is 50.3%.

Take `CN(C)CCC=C1c2ccccc2C(C)(C)c2ccccc21`: the growth was 81%.

Consider `COc1cc(C2CC(c3cc(OC)c(OCCCOc4ccc(-n5c(/C=C/c6ccccc6)nc6ccccc6c5=O)cc4)c(OC)c3)=NO2)cc(OC)c1OC` (stereo unspecified), for which the growth is 108%.

As to `CS(=O)c1cccc(-c2ccc3nc(N)n(-c4ccc(C(F)(F)F)cc4)c(=O)c3c2)c1` (stereo unspecified), the growth is 77.1%.

In the case of `CC(C)(C)C(CCc1ccc(Cl)cc1)N1CCN(C2CCCCC2)CC1` (stereo unspecified), the growth was 23.2%.

Consider `CNC(=O)CCN1CCN(CC/C=C2\c3ccccc3Sc3ccc(Cl)cc32)CC1`, for which the growth is 85%.

`O=c1ssc(Cl)c1-c1ccccc1`: the growth was 95.7%.

Consider `O=C1CC(N2C(=O)/C(=C/C(Cl)=C\c3ccc([N+](=O)[O-])cc3)SC2=S)C(=O)N1c1ccc(O)cc1` (stereo unspecified), for which the growth is 17.2%.

Take `COC(=O)CCC1=C(C)C2=NC1=CC1=NC(=CC3=NC(=Cc4[nH]c(/c(=C(/C)O)c4C)=C2)C(C(C)=O)=C3C)C(C)=C1CCC(=O)OC`: the growth is 82.9%.

With `CC1SC(c2ccc(OCc3ccccc3)cc2)N(NC(=O)C(O)(c2ccccc2)c2ccccc2)C1=O` (stereo unspecified), the growth is 25.8%.

In the case of `N#CC1=C(NC=O)Oc2c(ccc3ccccc23)C1c1ccccc1` (stereo unspecified), the growth was 25.2%.

`O=C(Cc1ccc(F)c(F)c1)Nc1cc(C2(C(F)(F)F)CC2)nn1Cc1ccccc1`: the growth was -8.37% (active).

With `CCN(CC)CCN1CC(O)=C(c2nc(-c3ccc(Cl)cc3)cs2)C1=N`, the growth was 17.2%.

The test system of the next assay is BT-549 breast. The description is as above. The settings on record: 10 µM unless noted.
In the case of `C[C@H]1[C@H]2[C@H]3CC[C@@H]4[C@@]5(C)C/C(=C/c6ccco6)C(=O)C(C)(C)[C@@H]5CC[C@@]4(C)[C@]3(C)CC[C@]23CO[C@]1(C)[C@@H](C(=O)/C=C\c1ccco1)C3`, the growth was 111%.

With `O=C(CCCCCCN1CC(=O)N2[C@@H](c3ccccc3Cl)c3[nH]c4ccccc4c3C[C@H]2C1=O)NO`, the growth is 76.8%.

Turning to `O=C(Nc1cccc(C(F)(F)F)c1)Nc1cccc(C(F)(F)F)c1`, the growth is 0.669% (active).

With `CC1=C([Se]CC(OC(=O)CC[Se]c2ccccc2)C(=O)NCCCCCC(=O)OCc2ccccc2)C(=O)c2ccccc2C1=O` (stereo unspecified), the growth is 39.9%.

Take `CCCCNC(=O)Oc1ccc2c(=O)c3sc4c(=O)c5ccccc5c(=O)c4c3c(=O)c2c1`: the growth is -90.2% (active).

Take `C=C1C(=O)O[C@H]2[C@H]1CC/C(COC(=O)C(=O)c1c[nH]c3ccc(OC)cc13)=C\CC[C@@]1(C)O[C@@H]21`: the growth was -63.7% (active).

With `O=c1[nH]nc(-c2ccccc2)c2c(-c3ccccc3)onc12`, the growth was 22.8%.

Regarding `COc1cc(-c2nn(-c3ccccc3)cc2-c2ccnc(NCCNS(=O)(=O)c3ccc(Cl)cc3)n2)ccc1Cl`, the growth was 16.6%.

For the compound `CCCCn1c(=O)c2c(nc(NCCc3ccc(O)c(O)c3)n2CCC)n(CCCC)c1=O`, the growth is 102%.

With `S=C(c1ccc2c(c1)OCO2)N1CCN(c2ccccc2Cl)CC1`, the growth is 81.6%.

In the case of `CC1=NOC(=O)/C1=C\c1ccc(O)cc1`, the growth is 107%.

Regarding `O=[N+]([O-])c1ccc(N2c3ccncc3Sc3ccncc32)cc1`, the growth was 114%.

For the compound `C=CCNc1nc(NN2C(=O)c3cccc4cccc(c34)C2=O)nc(-n2cnc3ccccc32)n1`, the growth was 82.5%.

As to `Nc1ccc2c(c1)c(N)nn2C(=O)Nc1ccc(Cc2ccccc2)cc1`, the growth is 86.4%.

For `COC(=O)c1ccc(CSc2nnc(-c3c(C)nc4ccc(C)cn34)o2)cc1`, the growth was 100%.

For the compound `Cc1cc(O)c(C2=NN(c3ccc(S(N)(=O)=O)cc3)C(c3ccccc3Cl)C2)cc1Cl` (stereo unspecified), the growth is 104%.

In the case of `Cc1ccc(Cc2cnc(NC(=O)c3ccc4noc(-c5ccccc5)c4c3)s2)cc1`, the growth is 99.6%.

`Cn1cc(-c2csc(-c3cccc(F)c3)n2)c2cccnc21`: the growth is -36.9% [100 µM] (active).

In the case of `COc1c(CCC[P+](c2ccccc2)(c2ccccc2)c2ccccc2)cc2c(c1OC)OCO2`, the growth is 11.5%.

Turning to `Cc1ccc(Nc2nc(N)nc(CSCC(=O)NN)n2)cc1`, the growth was 93.6%.

Turning to `O=C(N/N=C/c1ccncc1)c1ccc(C(F)(F)F)nc1Nc1cccc(C(F)(F)F)c1`, the growth is 23.8%.

With `COc1cc2c(cc1-c1c(C)noc1C)ncc1nc(C3CCC(F)(F)CC3)n(C3CCC(OC(F)F)CC3)c12` (stereo unspecified), the growth was 79.2%.

`O=c1[nH][n+](-c2ccc(Cl)cc2)no1`: the growth is 91.8%.

In the case of `O=C(CCc1nnc(CN(c2ccccc2)c2ccccc2)o1)c1nc2ccccc2[nH]1`, the growth was 84.8%.

On to `Cc1cccc(Cc2cnc(NC(=O)c3ccc4nnsc4c3)s2)c1`, for which the growth was 105%.

`Cc1ccc(C(=O)COc2cccc(/C=C3\Oc4ccccc4C3=O)c2)cc1`: the growth was 124%.

Consider `CN(C)CCC=C1c2ccccc2C(C)(C)c2ccccc21`, for which the growth is 94.5%.

`COc1cc(C2CC(c3cc(OC)c(OCCCOc4ccc(-n5c(/C=C/c6ccccc6)nc6ccccc6c5=O)cc4)c(OC)c3)=NO2)cc(OC)c1OC` (stereo unspecified): the growth is 118%.

`CS(=O)c1cccc(-c2ccc3nc(N)n(-c4ccc(C(F)(F)F)cc4)c(=O)c3c2)c1` (stereo unspecified): the growth was 99.4%.

Turning to `CC(C)(C)C(CCc1ccc(Cl)cc1)N1CCN(C2CCCCC2)CC1` (stereo unspecified), the growth is 50%.

Consider `CNC(=O)CCN1CCN(CC/C=C2\c3ccccc3Sc3ccc(Cl)cc32)CC1`, for which the growth was 91.5%.

Regarding `O=c1ssc(Cl)c1-c1ccccc1`, the growth is 114%.

With `O=C1CC(N2C(=O)/C(=C/C(Cl)=C\c3ccc([N+](=O)[O-])cc3)SC2=S)C(=O)N1c1ccc(O)cc1` (stereo unspecified), the growth was -17.3% (active).

`COC(=O)CCC1=C(C)C2=NC1=CC1=NC(=CC3=NC(=Cc4[nH]c(/c(=C(/C)O)c4C)=C2)C(C(C)=O)=C3C)C(C)=C1CCC(=O)OC`: the growth was 100%.

In the case of `CC1SC(c2ccc(OCc3ccccc3)cc2)N(NC(=O)C(O)(c2ccccc2)c2ccccc2)C1=O` (stereo unspecified), the growth is 92.9%.

Regarding `N#CC1=C(NC=O)Oc2c(ccc3ccccc23)C1c1ccccc1` (stereo unspecified), the growth is 25.9%.

For the compound `O=C(Cc1ccc(F)c(F)c1)Nc1cc(C2(C(F)(F)F)CC2)nn1Cc1ccccc1`, the growth is 14.9%.

In the case of `CCN(CC)CCN1CC(O)=C(c2nc(-c3ccc(Cl)cc3)cs2)C1=N`, the growth was 49.9%.

Source of the values: PubChem BioAssay (NCI).
